# Test results: the supplement of paper PMC8047044
# Values joined by “and” are separate entries in the source; they are usually repeats but may differ in a detail not shown here. Identical values can stand only once. Counter-ions that a name gives are not always drawn. ± gives the standard deviation of the averaged measurements.
# Tested on: Neuro-2a
# Assay: neurite formation score, plate-normalized to DMSO control mean 5.04 (score (0-8 scale)); higher = more or longer neurites
# Settings: 1 µM
# Description: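 Neuro-2a mouse neuroblastoma cells in PLL-coated 96-well plates were pre-treated for 1 h in DMEM(+) with each kinase inhibitor at 1 µM, then switched to serum-free DMEM(-) with inhibitor to induce neurite outgrowth and fixed about 2-3 h later. Three blinded observers scored neurite formation from 0 (no neurites) to 8 (long neurites on almost all cells).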
row,Compound,neurite formation score
1,NC(=O)c1ncn([C@@H]2O[C@H](CO)[C@@H](O)[C@H]2O)c1N,4.57
2,N#CC[C@H](C1CCCC1)n1cc(-c2ncnc3[nH]ccc23)cn1,4.91
3,Cc1ccc(NC(=O)c2ccc(CN3CCN(C)CC3)cc2)cc1Nc1nccc(-c2cccnc2)n1 [Imatinib Mesylate (STI571)],4.91
4,CN(C)S(=O)(=O)c1ccc2c(c1)/C(=C/c1cc3c([nH]1)CCCC3)C(=O)N2,4.54
5,Cc1nc(Nc2cnn(C3CCNCC3)c2)nc2c1N(C)C(=O)c1cc3ccccc3cc1N2C,3.96
6,Cc1cc(C)nc(NS(=O)(=O)c2ccc(NC(=S)NC(=O)COc3ccc(Br)cc3Cl)cc2)n1,3.9
7,CN(C)c1ccc(-c2nc3ncc(Cl)c(N4CCN(CC(=O)Nc5nccs5)CC4)c3[nH]2)cc1,3.8
8,C[C@@H]1CCNC(=O)c2cc3ccc(C(=O)Nc4nc5ccccc5n4CCCN(C)C)cc3n21,5.29
9,CCNc1nc(Nc2cc(F)c(C(=O)N3CCOCC3)cc2OC)ncc1C(F)(F)F,3.21
10,CNC(=O)c1cc(Oc2ccc(NC(=O)Nc3ccc(Cl)c(C(F)(F)F)c3)c(F)c2)ccn1 [Regorafenib hydrochloride],3.69
11,COc1c(OCCCN2CCOCC2)ccc2c3n(c(=NC(=O)c4cnc(N)nc4)nc12)CCN3 [BAY 80-6946 (Copanlisib)],4.14
12,CCS(=O)(=O)N1CC(CC#N)(n2cc(-c3ncnc4[nH]ccc34)cn2)C1,4.02
13,CC(C)(C)c1cc(NC(=O)Nc2ccc(-c3cn4c(n3)sc3cc(OCCN5CCOCC5)ccc34)cc2)no1 [Quizartinib (AC220)],4.57
14,CN1CCC(Nc2nc(Nc3ccc(Oc4ccccc4)cc3)c3c(=O)[nH]cc(Br)c3n2)CC1,3.29
15,CN1CCC(CNc2ccc3ncc(-c4cccc(OC(F)(F)F)c4)n3n2)CC1 [SGI-1776 free base],5.69
16,C[C@]1(O)C[C@@H](c2nc(-c3ccc4ccc(-c5ccccc5)nc4c3)c3c(N)nccn32)C1 [Linsitinib],4.9
17,NC(=O)Nc1sc(-c2ccc(F)cc2)cc1C(N)=O,4.36
18,Cc1nc2c(-c3cnc(N)nc3)nc(N3CCOCC3)nc2n1C(C)C,4.02

row,Compound,neurite formation score
1,COc1cc(C(=O)N2CCC(N3CCN(C)CC3)CC2)ccc1Nc1ncc2c(n1)N(C)c1ccccc1C(=O)N2C,4.36
2,"CCCCCCCCCCCCCC(=O)OC[C@H](CO)OC(=O)CCCCCCCCCCCCC [1,2-Dimyristoyl-sn-glycerol]",4.88
3,O=C(NC(NC(=S)Nc1ccc(F)c([N+](=O)[O-])c1)C(Cl)(Cl)Cl)C(c1ccccc1)c1ccccc1 (stereo unspecified),3.96
4,Cc1ccc(Nc2nccc(N(C)c3ccc4c(C)n(C)nc4c3)n2)cc1S(N)(=O)=O [Pazopanib Hydrochloride],3.57
5,Cc1cnc(-c2cnc(NCCNc3ccc(C#N)cn3)nc2-c2ccc(Cl)cc2Cl)[nH]1,5.29 and 4.57
6,O=C(Nc1nc2cccc(-c3ccc(CN4CCS(=O)(=O)CC4)cc3)n2n1)C1CC1,4.88 ± 0.58
7,Cc1[nH]c(/C=C2\C(=O)Nc3ccc(S(=O)(=O)Cc4c(Cl)cccc4Cl)cc32)c(C)c1C(=O)N1CCC[C@@H]1CN1CCCC1,3.91
8,COc1cc(N2CCOCC2)ccc1Nc1ncc(F)c(Nc2ccccc2NS(C)(=O)=O)n1,4.54
9,CCCCCCCCCCCCc1ccc(S(=O)(=O)Nc2nncs2)cc1,4.24
10,N#CCNC(=O)c1ccc(-c2ccnc(Nc3ccc(N4CCOCC4)cc3)n2)cc1 [CYT387 sulfate salt],4.69
11,Nc1ccc(C(=O)Nc2cccc(-c3nc(N4CCOCC4)c4oc5ncccc5c4n3)c2)cn1,4.54
12,CC(C)Nc1cc(-c2c[nH]c(C(=O)N[C@H](CO)c3cccc(Cl)c3)c2)c(Cl)cn1,3.47
13,CCc1ccc(/C=C2/SC(=S)NC2=O)cc1,5.57
14,Oc1ccc(Nc2nc(-c3ccc(Cl)cc3)cs2)cc1,4.21
15,c1cncc(CN2CCC(n3ncc4c(N5CCOCC5)nc(-c5ccc6[nH]ccc6c5)nc43)CC2)c1,1.54
16,COc1cc2ncnc(Nc3cccc(Br)c3)c2cc1OC,4.14
17,CO[C@H]1C[C@@H]2CC[C@@H](C)[C@@](O)(O2)C(=O)C(=O)N2CCCC[C@H]2C(=O)O[C@H]([C@H](C)C[C@@H]2CC[C@@H](OCCO)[C@H](OC)C2)CC(=O)[C@H](C)/C=C(\C)[C@@H](O)[C@@H](OC)C(=O)[C@H](C)C[C@H](C)/C=C/C=C/C=C/1C [Everolimus (RAD001)],4.57
18,COc1cc2ncnc(Nc3cccc(Cl)c3F)c2cc1OC(=O)N1CCN(C)C[C@H]1C,4.54
